From PubChem BioAssay AID901 (National Center for Advancing Translational Sciences (NCATS), 2007)
In all, about 120,000 compounds went through this assay and fewer than 10 were called active. Not shown: some 4% with an inconclusive outcome. Calls follow the shape of the dose curve; as a rule, active = well fitted curve in the direction sought with a large enough effect in the signal ratio (not every such curve was filed as active); inconclusive = small, poorly fitted or top-dose-only effect, or a change in a side signal; inactive = no such curve, though single readings can be large or run the other way; the % refers to the signal ratio. Not all results are given here.

target: Inositol monophosphatase 1 (Rattus norvegicus) (UniProt P97697); assay: qHTS Assay for Identifying the Cell-Membrane Permeable IMPase Inhibitors; details: CHO-M1 cells, HTRF TR-FRET ratio; series mostly up to 46.1 µM;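 also: higher means more IMPase inhibition seen as more IP1 and lower FRET ratio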
Sequence (P97697 whole entry, looked up): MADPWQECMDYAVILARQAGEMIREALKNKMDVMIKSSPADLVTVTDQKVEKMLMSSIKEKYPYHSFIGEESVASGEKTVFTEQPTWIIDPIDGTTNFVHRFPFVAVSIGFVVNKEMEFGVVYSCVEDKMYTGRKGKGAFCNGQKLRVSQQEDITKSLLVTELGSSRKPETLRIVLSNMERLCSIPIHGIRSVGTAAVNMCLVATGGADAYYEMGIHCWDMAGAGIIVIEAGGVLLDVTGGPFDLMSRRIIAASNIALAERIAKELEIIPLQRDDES
Source text: NCGC IMPase Assay Overview
Lithium has been widely used for the treatment of bipolar disorder. But lithium has a narrow therapeutic index and it can cause side effects such as thirst, weight gain, tremor, polyuria and memory problems. Although the mechanism for lithium action in treatment of bipolar disorder is still not fully understood, inhibition of inositol monophosphatase (IMPase) and the subsequent depletion of the inositol pool in living cells have been implicated as the primary therapeutic benefit of lithium therapy. Therefore, a selective IMPase inhibitor with reduced side effects might be a good drug candidate to replace lithium for the treatment of bipolar disorder. Several IMPase inhibitors have been discovered previously. However, they are not suitable for therapeutic use because of their poor cell membrane penetrability or oral bioavailability; the development of new cell-permeable IMPase inhibitors is needed.
IMPase catalyzes the hydrolysis of inositol-1-phosphate (IP1) to release free inositol. Binding of an agonist to a Gq coupled GPCR results in the activation of PLC, which hydrolyzes the PIP2 to form inositol-1,4,5-trisphosphate (IP3) and diacyl glycerol (DAG). While DAG activates protein kinase C (PKC), IP3 triggers the elevation of intracellular free Ca2+. The IP3 is very rapidly inactivated by hydrolysis to IP2, IP1 and then inositol by a series of enzymes including IMPase. Free inositols are used for synthesis of PI and thus start another inositol cycle.
To identify new cell-permeable IMPase inhibitors, we developed a cell-based IMPase assay in which the cytosolic IP1 is measured by a time-resolved fluorescence resonance energy transfer (TR-FRET) assay. In this assay, an IP1 specific antibody is used to detect the labeled IP1 tracer. When the cell lysate contains the elevated IP1 due to the inhibition of IMPase, the TR-FRET between the labeled antibody and IP1 tracer is disrupted resulting in a reduction in the total signal. Since the TR-FRET is used, this cell-based assay is a homogenous assay without cell wash and medium change that is suitable for assay miniaturization and HTS.
NCGC IMPase Assay Protocol Summary
A Chinese hamster ovary (CHO) cell line stably expressing the M1 receptor (CHO-M1) was obtained from ATCC and maintained in F-12 Kaighn's media (Invitrogen, Carlsbad, CA, 21127) supplemented with 10 % FBS, 100 units/ml penicillin, 100 ug/ml streptomycin and 250 ug/ml geneticin at 37C, 5% CO2 in a humidified atmosphere. Before the assay, aliquots of cells were frozen and stored at -135C. The assay was performed in 1536-well format. Data are reported for both the ratio of the two emission wavelengths, and also for the component 'donor' channel, Em2=620. […] AC50 values were determined from concentration-response data modeled with the standard Hill equation.
IMPase 1536-well assay protocol:
(1) Plate 4 ul/well (2000 cells) of cell suspension from frozen CHO-M1 Cells in white, tissue culture treated 1536-well plates that are cultured at 37C, 5 % CO2 for 16 to 30 hours.
(2) Add 23 nl/well of compound in DMSO solution. The final titration for each compound was between 0.6 nM and 46 uM.
(3) Add 1 ul of carbachol (50 uM in stimulation buffer containing10mM HEPES, 1mM CaCl2, 0.5 mM MgCl2, 4.2 mM KCl, 146 mM NaCl, 5.5 mM glucose, 50mM LiCl, pH 7.4.
(4) Incubation at 37C, 5 % CO2 for 30 min.
(5) Add 1 ul/well of d2-conjugated IP1 (d2-IP1) and 1 ul/well of Eu+ cryptate conjugated anti-IP1 antibody (Eu+-Ab) prepared in the cell lysis buffer, both from the IP-One kit (Cisbio, MA).
(6) Incubate at room temperature for 10 minutes.
(7) Detect the assay plate (Ex = 320, Em1 =665 and Em2 620) in a ViewLux plate reader.
inositol monophosphatase, IMPase, IMPase inhibitor, lithium, bipolar disorder, IP-One, HTRF, qHTS, NIH roadmap, NCGC
Note: In the gene ID and protein GI references for this assay, rat IMPase is referenced instead of hampster as hamster accession numbers were not available.

outcome, inactive:
CCOc1ccc(S(=O)(=O)N(CC(=O)NCCSCc2ccc(C)cc2)c2ccccc2)cc1
Cc1ccc(C)c(N2CCN(Cc3nnc(-c4ccccc4)o3)CC2)c1
COC(=O)Cc1ccc(NC(=S)NCc2ccc(Cl)cc2)cc1
CCOc1cccc2c1N[C@@H](c1ccc(C(=O)O)cc1)[C@H]1CC=C[C@@H]21
NC(=S)N/N=C/c1coc2cc(Cl)ccc2c1=O
CCc1ccc2oc(-c3ccc(NC(=O)c4cc5ccccc5o4)cc3)nc2c1
CCOc1ccc(C2CC(=O)c3c([nH]c(C(=O)OCc4ccccc4)c3C)C2)cc1 (configuration not stated)
Cc1ccc(C)c(NC(=O)C(OC(=O)c2ccc(C)s2)c2ccccc2)c1 (configuration not stated)
CCOc1ccc(NC(=O)c2c(NC(=O)Cc3ccccc3)sc3c2CCC(C)C3)cc1 (configuration not stated)
Cc1ccc(NC(=O)C(=O)NCc2ccc(/C=N/NC(=O)c3c(C)nc4cc(C)ccn34)o2)cc1
Cc1ccc(C)c(OCC(=O)Nc2sc3c(c2C#N)CCCC3)c1C
Cc1nc(SCC(=O)Nc2ccc(C(=O)O)cc2)n[nH]1
CCOC(=O)c1c(NC(=S)NC(=O)/C=C/c2cccs2)sc(C)c1C
CCCOC(=O)c1c(NC(=O)c2cc3nc(-c4ccc(OC)cc4)cc(C(F)(F)F)n3n2)sc2c1CCCC2
Cc1cccc(-c2nnc(SCC(=O)N3CCCc4ccccc43)o2)c1
CCOC(=O)/C(C#N)=C/c1ccc(N2CCN(Cc3ccccc3)CC2)cc1
CCOc1ccc(S(=O)(=O)Nc2ccc3oc4c(c3c2)CC(C)CC4)cc1 (configuration not stated)
Cc1ccc(CSCC(N)C(=O)O)cc1 (configuration not stated)
CCC1=Nc2cc(C(=O)NCC(C)c3ccccc3)ccc2Sc2ccc(C)cc21 (configuration not stated)
CCOC(=O)c1ccc(NC(=O)c2ncn(-c3ccccc3)n2)cc1
COCCNC(=O)c1ccc(N2CCC3(CC2)OCCO3)c([N+](=O)[O-])c1
O=C(Nc1ccc2oc(-c3ccc(O)c(Br)c3)nc2c1)c1cc2ccccc2o1
Cc1c(NS(=O)(=O)c2ccc(NC3CCCC3)c([N+](=O)[O-])c2)c(=O)n(-c2ccccc2)n1C
O=C(CCS(=O)(=O)c1cc(Br)cc2c1N(C(=O)C1CC1)CC2)Nc1ccc(Br)cc1F
COc1ccc(OC)c(/C=C/C(=O)OCC(=O)Nc2ccc3c(c2)OCCO3)c1
COc1cccc(N=C2SC(C(=O)Nc3cccc(Cl)c3)CC(=O)N2C)c1 (configuration not stated)
COc1ccc([N+](=O)[O-])cc1NC(=O)c1ccc(N(Cc2ccccc2C)S(C)(=O)=O)cc1
CC1=C(C(=O)Nc2ccccc2)C(c2ccc(C)cc2)n2nc(SCc3ccccc3C)nc2N1 (configuration not stated)
FC(F)(F)c1cc(Nc2nc3ccccc3c3nncn23)ccc1Cl
CCCSc1nc2sc3c(c2c(=O)n1-c1cccc(Br)c1)CC(C)(C)OC3
COc1cccc(OCCn2c(-c3ccc(Br)cc3)nc3ccccc3c2=O)c1
CCOC(=O)c1c(N)n(-c2cccc(C)c2C)c2nc3ccccc3nc12
Cc1ccc(NC(=O)c2sc3nc(N)c(C#N)cc3c2N)cc1
Cc1ccc2nc(-c3ccc(C)c(NC(=O)Cc4ccccc4)c3)oc2c1
CN(Cc1ccccc1)C(=O)CCS(=O)(=O)c1cc(Br)cc2c1N(C(=O)C1CC1)CC2
COC(=O)c1ccc(OCC(O)CN(CCO)CC(O)Cn2ccc3ccccc32)cc1 (configuration not stated)
COc1cccc(C(=O)NC2(C(F)(F)F)C(=O)Nc3c2c(=O)[nH]c(=O)n3-c2ccc(C)cc2)c1 (configuration not stated)
COC(=O)c1c(NC(=O)C(C)Oc2ccc(Cl)c(C)c2)sc(C)c1C (configuration not stated)
O=C(NCCCN1CCN(c2cccc(Cl)c2)CC1)c1nnc(Cc2ccc(F)cc2Cl)o1
CCC(=O)NCc1cc(-c2nn(C)c(=O)c3ccccc23)ccc1OC
CCCn1c(C)cc(/C=C(\C#N)C(=O)OCC(=O)Nc2cc(OC)c(OC)c(OC)c2)c1C
COc1ccc2nc(SCc3ccccc3)nc(C)c2c1
COc1ccc(-c2cc(C(F)(F)F)nc(SCC(=O)N(C)Cc3ccccc3)n2)cc1OC
O=C(COC(=O)c1cc([N+](=O)[O-])ccc1NCc1ccccc1)NC1CCCCC1
CCCn1c(=N)n(CC(O)COc2ccccc2OC)c2ccccc21 (configuration not stated)
COc1cccc(-c2nnc(SCC(=O)N3CCC(C)CC3)o2)c1
Cc1cc(C)cc(NC(c2nnc(-c3cccc(F)c3)o2)c2ccc(F)cc2Cl)c1 (configuration not stated)
CCn1c2ccccc2c2cc(NC(=O)COc3ccc(C)cc3C)ccc21
Cc1cccc(N2CCN(C(=O)c3ccc(Nc4nc5ccccc5n5nnnc45)cc3)CC2)c1C
O=C(Nc1ccc(Oc2ccccc2)cc1)C1CCN(S(=O)(=O)c2ccc(Cl)cc2)CC1
CCOC(=O)c1cnc2c(C)cc(Cl)cc2c1NCCc1ccc(OC)c(OC)c1
C/C(CC1CC(C)(C)OC1=O)=N/Nc1nc(-c2ccccc2)cs1 (configuration not stated)
Cc1ccc(C)c(N2CCN(C(=O)C3CCC(CNS(=O)(=O)c4cccs4)CC3)CC2)c1 (configuration not stated)
CCc1nc2nc(C)cc(Nc3ccc(F)c(Cl)c3)n2n1
Cn1c(=O)c2c(nc(SCC(=O)Nc3ccc(F)cc3)n2Cc2ccc(Cl)cc2)n(C)c1=O
COc1ccc(NC(=O)C2CCCN(S(=O)(=O)c3c(C)[nH]c(=O)[nH]c3=O)C2)c(OC)c1 (configuration not stated)
OCC(CO)(CO)NCc1ccc(-c2ccccc2)cc1
CCCCCCCCC(=O)NCCOc1ccccc1
Cc1cc(NC(=O)C2CCC(CNS(=O)(=O)c3ccc(Br)s3)CC2)ccc1Br (configuration not stated)
C[n+]1ccccc1C1CCCC/C1=N\Nc1ccc([N+](=O)[O-])cc1[N+](=O)[O-] (configuration not stated)
CC1=C(C(=O)OCC2CCCCC2)C(c2c(F)cccc2Cl)CC(=O)N1 (configuration not stated)
CCN(C(=O)COC(=O)c1cc(NS(=O)(=O)c2ccc(Cl)c([N+](=O)[O-])c2)ccc1O)C1CCCCC1
